Reference: ChEMBL document CHEMBL3988442, “University of Dundee, Small-Polar-MMV Screening Library” (2021)
In all, about 38,000 compounds went through this assay and about 1,200 (3.2%) showed an effect of 50% or more. The median lay at about -58%. The full list was thinned out, with strong results kept by preference.

These compounds were tested on Plasmodium falciparum (assay: Calibr Malaria Delayed Death Assay SOP). Settings: concentration 4.99e-06 (unit not given; other assays of the set use mol/L).
Type: functional, organism-based
Design: scale not given: in the data most compounds retested in dose-response had high values

SMILES	Percent Effect [%]
COc1cccc(CNCCNS(=O)(=O)Cc2ccccc2)c1	54.45
Cc1cccc(NC(=O)c2cccc(OCc3nnnn3C)c2)n1	80.42
COCCC1(CNC(=O)Nc2ccc(-n3nccn3)cc2)CCC1	-17.2
COc1ccsc1C(=O)NCCN1CCOCC1	-115.8
N#CCCN(CCN1CCOCC1)Cc1ccc(F)c(Br)c1	50.69
COc1ccc(C2(C(=O)NC3CCc4nccn4C3)CCCC2)cc1 (stereo unspecified)	46.07
CN1CCCCCC1C(=O)N1CCN(c2ccccc2C#N)CC1 (stereo unspecified)	59.17
CN(Cc1cn(C2CCNCC2)nn1)CC1CCCO1 (stereo unspecified)	-84.49
O=C(Cc1ccc2c(c1)OCCO2)NC1CCCC1	-102.8
c1cnn(CC2CN(Cc3nnc(C4CC4)o3)CCO2)c1 (stereo unspecified)	-40.41
CCOCCN1CCN(CC(O)c2ccc(C)c(C)c2)CC1 (stereo unspecified)	-16.95
COCCNC(=O)NCCc1cccc(OC)c1O	-51.73
c1ccc2sc(N3CCN(c4ncnc5c4CCC5)CC3)nc2c1	-56.68
CNC(=O)N1CCC2(CC1)c1ncc(-c3cccc(F)c3)n1CCN2C.O=C(O)C(F)(F)F	-80.59
COCCOCC(=O)Nc1ccccc1F	-49.03
COC1CCCN(C2CCN(c3cccc(-c4csc(C)n4)c3)CC2)C1 (stereo unspecified)	-26.41
CCN(CC)CCn1cnc(-c2ccccc2)c1-c1ncc[nH]1	-50.85
CCCc1nnc(N2CCN(c3ccccc3F)CC2)o1	-72.7
O=C(COCC(=O)N(c1ccccc1)c1ccccc1)N1CCOCC1	-115.4
CN(Cc1cccs1)c1cc(N2CCCC2CO)ncn1 (stereo unspecified)	-120.2
O=C(C(c1ccccc1)S(=O)(=O)c1ccccc1)N1CCCCC1 (stereo unspecified)	-134.4
